Source: PubChem BioAssay (Tox21)
Inconclusive results are not listed. A call without a number means that no potency is given here. The source made the active and inactive calls. Calls follow the shape of the dose curve; as a rule, active = well fitted cell-killing curve with a large enough effect in the repeat runs; inconclusive = weak or mixed curves; inactive = flat fitted curve, though single readings scatter.

Assay: qHTS assay to identify small molecule antagonists of the estrogen related receptor (ERR) signaling pathway - cell viability counter screen (AID 1224818);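 also: viability measured after 17.5 h of compound exposure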
Conditions: ERR reporter cell line viability counter screen; series mostly up to 46.1 µM
Procedure, shortened: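 Compounds dissolved in DMSO were applied to ERR cells seeded at 2,000 per well 6 h earlier. Cell viability followed 17.5 h later via 30-min CellTiter-Fluor fluorescence.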
Potency is read from the fitted curve at half-maximal effect.

Row | Compound | Potency
1 | COc1cccc(C(=O)NCCN2CCN(c3ccc(Cl)cc3)CC2)c1 | inactive
2 | C#C[C@]1(O)CC[C@H]2[C@@H]3CCC4=Cc5oncc5CC4(C)[C@H]3CCC21C (some centres not stated) | inactive
3 | CC[C@H]1OC(=O)[C@H](C)[C@@H](O[C@H]2C[C@@](C)(OC)[C@@H](O)[C@H](C)O2)[C@H](C)[C@@H](O[C@@H]2O[C@H](C)C[C@H](NC)[C@H]2O)[C@](C)(O)C[C@@H](C)CN(C)[C@H](C)[C@@H](O)[C@]1(C)O | inactive
4 | COc1cc(OC)c(/C=C2/C(=O)Nc3ccccc32)c(OC)c1 | 11 µM (active)
5 | CN=C(N)NCCC[C@H](N)C(=O)O | inactive
6 | CCNc1nc2c(ncn2[C@H]2C[C@H](O)[C@@H](CO)O2)c(=O)[nH]1 | inactive
7 | CC(C)[C@H](NC(=O)OCc1ccccc1)C(=O)N[C@H](C=O)Cc1ccccc1 | inactive
8 | CCCCCCCCCCCCCCCCCC(=O)OC(CC(=O)O)C[N+](C)(C)C (configuration not stated) | inactive
9 | CC[C@H](C)C(=O)O[C@H]1CCC=C2C=C[C@H](C)[C@H](CC[C@@H]3C[C@@H](O)CC(=O)O3)[C@H]21 | inactive
10 | NCCCCN | inactive
11 | O=c1onc2n1-c1cc(Br)ccc1OC2 | inactive
12 | NCCSSCCN | inactive
13 | C=CC[C@H](N)C(=O)O | inactive
14 | Cc1ccc([N+](=O)[O-])cc1S(=O)(=O)N(C)C | inactive
15 | O=C1C2C=CC=CC2=NC(=S)N1CCN1CCC(=C(c2ccc(F)cc2)c2ccc(F)cc2)CC1 (configuration not stated) | inactive
16 | COc1cc(CC(=O)O)ccc1O | inactive
17 | Cn1cc(C(F)(F)F)nc1-c1ccc(OCC(O)CNCCOc2ccc(O)c(C(N)=O)c2)cc1 (configuration not stated) | inactive
